# Laboratory results as given in PubChem BioAssay (NCATS).
# Active and inactive are the calls of the source. Calls come from the whole dose curve; as a rule, active = well fitted curve in the direction sought with a large enough effect; inactive = no such curve, though single readings can be large or run the other way.
# Target: Alpha-galactosidase (Coffea arabica) (UniProt Q42656)
# Experiment: Counterscreen for Glucocerebrosidase Inhibitors: qHTS Assay for Coffee Bean alpha-Galactosidase at pH 5.9 (AID 998)
# Conditions: coffee bean alpha-galactosidase enzyme assay; series mostly up to 76.9 µM
# Description: NIH Chemical Genomics Center [NCGC]
# NIH Molecular Libraries Screening Centers Network [MLSCN]
# PI Name: Zheng, Wei [NIH]
# Alpha-galactosidase is a homodimeric glycoprotein that hydrolyzes the terminal alpha-galactosyl moieties from glycolipids and glycoproteins. Deficiency of this enzyme results in Fabry Disease with progressive accumulation of globotriaosylceramide and other glycosphingolipids in vascular endothelial cells that causes renal failure, myocardial infarction and stroke, and premature death in patients. It has reported that the improper folding and trafficking of alpha-galactosidase resulted from the genetic mutations may account for a significant numbers of Fabry patients. […] We optimized this coffee bean alpha-galactosidase assay in 1536-well plate format as a counter-screen assay for identifying the selective small molecule inhibitors of other lysosomal enzymes.
# NCGC Assay Protocol Summary:
# This is a fluorogenic enzyme assay with 4-Methylumbelliferyl alpha-D-galactopyranoside as the substrate and green coffee bean […] (from Sigma-Aldrich) as the enzyme preparation. Upon the hydrolysis of this fluorogenic substrate, the resulting product, […]. 4-Methyllumbelliferone, can be excited at 365 nm and emits at 440 nm which can be detected by a standard fluorescence plate reader. Data were normalized to the controls for basal activity (without enzyme) and 100% activity (with enzyme). In the AC50 values were determined from concentration-response data modeled with the standard Hill equation.
# Assay buffer: 50 mM citric acid, 0.005% Tween-20, pH 5.9. (pH 5.9 is an optimal condition for this enzyme assay.)
# 1536-well assay protocol for the coffee bean alpha-galactosidase:
# (1) Add 2 ul/well of enzyme (2 nM final)
# (2) Add 23 nL compounds in DMSO solution. The final titration was 0.7 nM to 77 uM.
# (3) Add 1 ul of substrate (80 uM final)
# (4) Incubate at room temperature for 20 min.
# (5) Add 2 ul stop solution (1M NaOH and 1M Glycine mixture, pH 10)
# (6) Detect the assay plate in a ViewLux plate reader (PerkinElmer) with Ex=365 nm and Em=440nm.
# Keywords: Alpha-galactosidase, Fabry Disease, pharmacological chaperone, chaperone therapy, high throughput screening, alpha-galactosidase inhibitor, MLSMR, MLSCN, NIH Roadmap, qHTS and NCGC
# Sequence of Alpha-galactosidase (Coffea arabica) (Q42656 whole entry, looked up): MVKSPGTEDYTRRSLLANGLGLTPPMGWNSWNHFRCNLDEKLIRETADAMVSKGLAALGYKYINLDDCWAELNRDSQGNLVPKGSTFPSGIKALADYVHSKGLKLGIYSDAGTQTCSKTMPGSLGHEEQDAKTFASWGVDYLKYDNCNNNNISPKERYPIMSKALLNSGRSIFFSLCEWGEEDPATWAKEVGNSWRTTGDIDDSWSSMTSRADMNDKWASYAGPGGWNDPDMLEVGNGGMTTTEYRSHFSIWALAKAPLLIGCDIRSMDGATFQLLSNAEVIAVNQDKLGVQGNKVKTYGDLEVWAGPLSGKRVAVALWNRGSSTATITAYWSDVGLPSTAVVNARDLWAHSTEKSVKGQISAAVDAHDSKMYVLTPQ
row,Structure (SMILES),outcome
1,NC(=NCCC[C@H](N)C(=O)O)N[N+](=O)[O-],inactive
2,CC1=NN=C(c2ccc(N)cc2)c2cc3c(cc2C1)OCO3,inactive
3,CC(C)Oc1cccnc1N(C)C1CCN(Cc2ccccc2)CC1,inactive
4,C[C@@H]1O[C@H](C[N+](C)(C)C)C[C@H]1O,inactive
5,Cc1cccc(C#Cc2ccccc2)n1,inactive
6,c1ccc2sc(C3(N4CCCCC4)CCCCC3)cc2c1,inactive
7,Cn1cnc(CCN)c1,inactive
8,NCCc1c[nH]c2ccc(O)cc12,inactive
9,CCCN1CCC[C@H](c2cccc(O)c2)C1,inactive
10,CC(=O)NCCc1c[nH]c2ccccc12,inactive
11,Clc1cnc(Oc2ccc(Oc3ncc(Cl)cc3Cl)cc2)c(Cl)c1,inactive
12,CS(=O)(=O)Nc1ccc([N+](=O)[O-])cc1Oc1ccccc1,inactive
13,CCN1CCc2nc(N)oc2CC1,inactive
14,Cc1nccc2c1[nH]c1ccccc12,inactive
15,COc1ccc2c(c[n+](C)c3c4cc5c(cc4ccc23)OCO5)c1OC,inactive
16,CC(=O)Oc1ccccc1C(=O)O,inactive
17,O=C(O)CC[N+](=O)[O-],inactive
18,CC(C)(Sc1ccc(CCN(CCCCC2CCCCC2)C(=O)NC2CCCCC2)cc1)C(=O)O,inactive
19,c1ccc(CCCN2CCN(CCOC(c3ccccc3)c3ccccc3)CC2)cc1,inactive
20,S=C(NC1CCCCC1)N1CCC(c2cnc[nH]2)CC1,inactive

row,Structure (SMILES),outcome
1,CCOC(=O)C1=C[C@@]2(CC)CCCN3CCc4c(n1c1ccccc41)[C@H]32,inactive
2,NC(N)=NOCCC(N)C(=O)O (stereo not given),inactive
3,C[N+](C)(C)CC(=O)O,inactive
4,C[C@]12N[C@H](Cc3ccccc31)c1ccccc12,inactive
5,CCCN(CCC)[C@@H]1CCc2ccc(O)cc2C1,inactive
6,C[C@]12C[C@H](O)[C@H]3[C@@H](CCC4=CC(=O)CC[C@@]43C)[C@@H]1CC[C@@H]2C(=O)CO,inactive
7,NCCS,inactive
8,CC#C[C@]1(O)CC[C@H]2[C@@H]3CCC4=CC(=O)CCC4=C3[C@H](c3ccc(N(C)C)cc3)C[C@@]21C,inactive
9,CNCCc1ccc(O)c(O)c1,inactive
10,NCCc1c[nH]c2ccccc12,inactive
11,CCCCc1ccc(C(=O)O)nc1,inactive
12,CCn1cc(C(=O)O)c(=O)c2cc3c(cc21)OCO3,inactive
13,O=C1CCCN1CC#CCN1CCCC1,inactive
14,Cc1nc(-c2ccc(-c3ccc(C(=O)N4CCc5cc6c(cc54)C4(CCN(C)CC4)CO6)cc3)c(C)c2)no1,inactive
15,CCc1c(C)[nH]c2c1C(=O)C(CN1CCOCC1)CC2 (stereo not given),inactive
16,CCN(CC)CCNC(=O)c1ccc(NC(C)=O)cc1,inactive
17,CCCN1CCO[C@@H]2c3cc(O)ccc3OC[C@H]21,inactive
18,NCc1cc(=O)[nH]o1,inactive
19,O=C(O)Cc1cnc[nH]1,inactive
20,CNCCc1c[nH]c2ccc(O)cc12,inactive
